Our source for the AC50 values is PMC6792352, “Limited Chemical Structural Diversity Found to Modulate Thyroid Hormone Receptor in the Tox21 Chemical Library” (Environmental Health Perspectives, 2019).

SMILES strings stand for the structures.

The test system of the assay is thyroid hormone receptor (endogenous TRα and TRβ). Also on record: species or system GH3-TRE-Luc (rat pituitary); GH3-TRE-Luc luciferase reporter, antagonist mode against 1 nM T3, loss of signal, qHTS. To be noted: read-out: Average AC50 (uM) GH3-TRE-Antag, antagonist mode, 1 nM T3, no GH3 cytotoxicity hit.
What is called AC50 is the midpoint of the concentration-response curve, whichever way the signal moves. `CCC(=O)O[C@]1(C(=O)CCl)[C@@H](C)C[C@H]2[C@@H]3C[C@H](F)C4=CC(=O)C=C[C@]4(C)[C@@]3(F)[C@@H](O)C[C@@]21C` [Halobetasol propionate]: the AC50 was 42.4 µM.
On to `CCCC1O[C@@H]2C[C@H]3[C@@H]4CCC5=CC(=O)C=C[C@]5(C)[C@H]4[C@@H](O)C[C@]3(C)[C@]2(C(=O)CO)O1` (some centres unmarked) [Budesonide], for which the AC50 is > 50 µM.
As for `CCOC(=O)NC(=S)Nc1ccccc1NC(=S)NC(=O)OCC` [Thiophanate], the concentration at half-maximal activity (AC50) came to 47.1 µM.
On to `CC(O)(CS(=O)(=O)c1ccc(F)cc1)C(=O)Nc1ccc(C#N)c(C(F)(F)F)c1` (centres unmarked) [Bicalutamide], for which the AC50 worked out at 35.3 µM.
In the case of `O=C1c2ccccc2-c2n[nH]c3cccc1c23` [SP600125], the half-maximal activity concentration (AC50) is 11.6 µM.
Next, `C(CCOCC1CO1)COCC1CO1` (centres unmarked) [1,4-Butanediol diglycidyl ether]: 37.9 µM.
For `CC(=O)CC/C=C(\C)CC/C=C(\C)CC/C=C(\C)CCC=C(C)C` [Teprenone] the value was 33.9 µM; for `O=C(NOC[C@H](O)CO)c1ccc(F)c(F)c1Nc1ccc(I)cc1F` [PD 0325901], 4.11 µM.
For the molecule `COc1ccc2nc(NC(=O)Nc3ccccc3)sc2c1` [Frentizole], the concentration at half-maximal activity (AC50) worked out at 11.4 µM.
As to `CC(=O)[C@@]1(O)CC[C@H]2[C@@H]3C=C(Cl)C4=CC(=O)CC[C@]4(C)[C@H]3CC[C@@]21C` [Chlormadinone], the half-maximal activity concentration (AC50) was found to be 30.7 µM.
For `C[C@]12CC[C@@H]3c4ccc(O)cc4CC[C@H]3[C@@H]1CCC2=O` [Estrone] the value was 0.0388 µM; for `OC(CCCN1CCCCC1)(c1ccccc1)c1ccccc1` [Diphenidol], 19 µM.
For the molecule `COc1cc2c(cc1N)oc1ccccc12` [2-Methoxy-3-aminodibenzofuran], the AC50 was 84.6 µM.
For the molecule `Cc1cccc(C)c1Nc1ncccc1C(=O)O` [Metanixin], the AC50 was 28.2 µM.
